Bioassay records as filed in PubChem.
MITF inh: human MITF inhibition, primary screen; O75030; 650,000 compounds, 0.91% hits; inhibition, % at 2.6 µM; AlphaScreen MITF homodimerization, bead proximity signal; in the data active = inhibition above about 50%
FBW7 act: activators of human E3 ligase FBW7; Q969H0; AlphaScreen FBW7–phospho-cyclin E peptide binding, activator screen; normalized activity (activation), % at 26.1 µM; 650,000 compounds, 0.13% hits; in the data active = normalized activity above about 1.9%;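 note: purified mutant Fbw7 with reduced substrate affinity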
GPR151 ag: activates the human receptor GPR151. Q8TDV0. 650,000 compounds, 1% hits. PathHunter beta-arrestin GPR151 cells, luminescence. activation, % at 11.2 µM; in the data active = activation above about 4.9%
TEAD-YAP block: TEAD-YAP interaction inhibition | HEK-TIYL cells, TEAD-Gal4/YAP UAS-luciferase luminescence | inhibition, % at 9.12 µM | 640,000 compounds, 1.4% hits; in the data active = inhibition above about 32%
GPR151 conf act: confirmation of human GPR151 activators. GPR151 PathHunter beta-arrestin cells, luminescence, 90 min; % of EA-reagent control over plate median. 6,700 tested, under 10 active. activation, % at 11.2 µM. shares compounds with GPR151 ag;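 active = mean percent activation across replicates above the confirmation screen cutoff of 4.91%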
GPR119 ag: activates human GPR119 in a GPR151 counter-screen; shares compounds with GPR151 ag; GPR119 PathHunter beta-arrestin cells, luminescence, 90 min; 0 = compound-well median, 100 = enzyme-acceptor control; activation, % at 11.2 µM; 6,700 compounds, 0.3% hits; AID 1508611;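 active = mean percent activation in the counterscreen above 29.09%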;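 note: counterscreen on off-target GPR119 to flag nonselective hits from the GPR151 activator screen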
Target sequence (Q8TDV5 whole entry, looked up): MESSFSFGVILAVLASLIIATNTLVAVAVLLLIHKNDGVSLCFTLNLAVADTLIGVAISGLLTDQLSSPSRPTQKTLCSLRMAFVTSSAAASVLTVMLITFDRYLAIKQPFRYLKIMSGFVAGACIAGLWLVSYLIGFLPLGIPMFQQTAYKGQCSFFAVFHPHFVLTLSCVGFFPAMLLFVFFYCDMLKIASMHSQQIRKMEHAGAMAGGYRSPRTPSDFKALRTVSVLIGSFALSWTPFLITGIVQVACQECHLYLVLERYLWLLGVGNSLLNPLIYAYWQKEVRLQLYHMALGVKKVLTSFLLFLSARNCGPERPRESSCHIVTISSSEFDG
Large screens that a line does not name were inactive (follow-up assays come after a bar, where shown); ! = a repeat was not active. The list is not random: actives were taken first. Their share in the collection is about 3.5%.

CCN=C1SC(CC(=O)Nc2sc(C)c(C)c2C(=O)OC)C(=O)N1CC (stereo not drawn)	GPR151 ag 6.0! | GPR151 conf act inactive | GPR119 ag inactive
COc1ccc(-c2cc(-c3ccccc3)c(C#N)c(S(=O)Cc3ccccc3)n2)cc1 (stereo not drawn)	none
Cc1cccn2cc(C(=O)N3CCCC(C(=O)c4ccc(Cl)cc4)C3)nc12 (stereo not drawn)	none
CCCC1OCC2(CO1)C(C)C=C(C)CC2C (stereo not drawn)	none
Nc1c(Br)cc2c(c1Br)C(=O)c1ccccc1C2=O	none
O=S(=O)(c1ccccc1)N1CN(S(=O)(=O)c2ccccc2)CN(S(=O)(=O)c2ccccc2)C1	none
Cc1cc(=O)oc2cc(OC(C)C(=O)Nc3ccccc3)ccc12 (stereo not drawn)	GPR151 ag 5.3 | GPR151 conf act inactive | GPR119 ag inactive
CC(=O)c1cccc(NC(=O)c2cnn3c(C(F)(F)F)cc(-c4ccco4)nc23)c1	GPR151 ag 5.1 | GPR151 conf act inactive | GPR119 ag inactive
O=S(=O)(c1cccs1)N(Cc1ccco1)C1CCN(CCc2cccs2)CC1	GPR151 ag 7.5 | GPR151 conf act inactive | GPR119 ag inactive
COc1c(O)cc2c(c1O)[C@@H]1O[C@H](CO)[C@@H](O)[C@H](O)[C@H]1OC2=O	none
COc1ccccc1OCCn1cc(/C=C2/C(=N)N3N=C(Cc4ccccc4)SC3=NC2=O)c2ccccc21	none
O=C1CN(c2ccccc2NC(=O)C2(c3cccs3)CCCC2)CCN1	GPR151 ag 5.0 | GPR151 conf act inactive | GPR119 ag inactive
O=C(CN1CCN(c2ccc([N+](=O)[O-])cc2)CC1)Nc1ccc(Br)cc1	none
CCCCNc1nc(SCC(=O)c2ccc(O)c(O)c2)nc2ccccc12	MITF inh 56, GPR151 ag 5.6 | GPR151 conf act inactive | GPR119 ag inactive
CCOC(=O)C1(C)C=C(O)C(=O)N1c1ccc(C)cc1 (stereo not drawn)	none
O=C(CN1CCCc2ccccc21)N/N=C/c1ccccc1	none
COc1ccc([N+](=O)[O-])cc1NC1CCCCC1C (stereo not drawn)	GPR151 ag 5.7 | GPR151 conf act inactive | GPR119 ag inactive
Cc1ccc(S(=O)(=O)NCc2ccccc2)cc1C	none
CCC[C@@H]1NC(=O)[C@@H]2C[C@H](NC(=O)N[C@@H](C)c3ccccc3)CN2C1=O	none
Nc1cccc(-c2cccc(C(=O)Nc3ccc(N4CCOCC4)cc3)n2)c1	none
Cc1cc(C(=O)NN2CCOCC2)c(C)o1	GPR151 ag 7.6 | GPR151 conf act inactive | GPR119 ag inactive
CCOC(=O)c1ccccc1NC(=O)c1cc(OC)c(OC)c(OC)c1Br	none
O=C(CCCn1c(=O)oc2ccccc21)NNC(=O)COc1ccc(F)cc1	GPR151 ag 5.7 | GPR151 conf act inactive | GPR119 ag inactive
COc1ccc(Br)cc1C(=O)Nc1cc(Cl)ccc1C(=O)O	GPR151 ag 8.4 | GPR151 conf act inactive | GPR119 ag inactive
Fc1ccccc1CN1CCN(c2ccccn2)CC1	none
Cc1ccc2nc(-c3ccccc3)cc(C(=O)N3CCC(C(N)=O)CC3)c2c1	none
Cn1c(SCC(=O)c2cccc(Br)c2)nnc1-c1ccccn1	GPR151 ag 4.9 | GPR151 conf act inactive | GPR119 ag inactive
Cc1nc2c(C(=O)NCc3ccc(F)cc3)c[nH]n2c(=O)c1Cl	GPR151 ag 9.6 | GPR151 conf act inactive | GPR119 ag inactive
COC(=O)C(Cc1ccccc1)NC(=O)C(Cc1cnc[nH]1)NC(=O)OCc1ccccc1 (stereo not drawn)	GPR151 ag 5.5 | GPR151 conf act inactive | GPR119 ag inactive
Cc1ccc(NC(=O)c2c(-c3ccccc3)noc2C)c([N+](=O)[O-])c1	none
O=C(NCc1ccncc1)c1cnc2ccccc2n1	none
CCOc1ccccc1NC(=O)CNC(=O)Cn1cnc2ccccc2c1=O	none
Cc1ccc(CNc2ncnc3c2c(-c2ccccc2)cn3-c2ccc(Cl)cc2)cc1	GPR151 ag 8.4 | GPR151 conf act inactive | GPR119 ag inactive
CSc1nccc(-c2cc(Cl)c3c(c2)CC(CNC(=O)C2CCOCC2)O3)n1 (stereo not drawn)	none
CN(CCO)c1ncnc2sccc12	GPR151 ag 6.6 | GPR151 conf act inactive | GPR119 ag inactive
CC(=O)Nc1ccc(OCC(O)CNC2CCCC2)cc1 (stereo not drawn)	GPR151 ag 5.5 | GPR151 conf act inactive | GPR119 ag inactive
